# Data: PubChem BioAssay AID1458 (National Center for Advancing Translational Sciences (NCATS), 2008)
# Among all 210,000 compounds or so, about 5,900 (2.8%) were called active. About 5% were inconclusive and are not listed. The entries come from a sample that favours actives as a whole. A number with no mark means an inactive call. The call rests on the fitted dose curve; in most records, active means well fitted activation curve with a large enough effect; inconclusive means small, poorly fitted or top-dose-only effect; inactive means no such curve, though single readings can be large or run the other way.
# Test: qHTS Assay for Enhancers of SMN2 Splice Variant Expression; further: nearly all actives have a fitted effect of over 55% in size; on activity change, positive = activation: % of control where 0% means no effect
# Conditions: HEK293 SMN2-luciferase splicing reporter, luminescence, 30-36 h; series mostly up to 46.1 µM; activity change, positive = activation: at the top concentration
# Outline: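 HEK293 cells carry an SMN2 minigene-luciferase reporter in which exon 7 inclusion puts luciferase in frame. Cells were seeded at 2000 cells/well, attached for 10-12 hours, then exposed to compounds for 30-36 hours at 37C before ONE-Glo luminescence.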
# Potency means the concentration at half of the fitted maximal effect.
SMILES,Potency,"activity change, positive = activation [%]"
O=C(NCCc1c[nH]c2ccccc12)C(=O)NCC1CCCO1 (stereo not drawn),,-8.48
Cc1ccc(NC(=O)Nc2ccc3oc(C)nc3c2)cc1,11.2 µM (active),
CCc1nn(CCCC(=O)NC(C)c2ccccc2)c(=O)c2cc3occc3n12 (stereo not drawn),,4.04
Cc1noc(NS(=O)(=O)c2ccc(N/C=C/C(=O)c3ccccc3)cc2)c1C,,20.6
CCc1cc2c(cc3c(=O)n(CC(=O)NCc4cccc(Cl)c4)nc(CC)n32)s1,,-8.46
Cc1cccc(CSc2nc3ccncc3n2CC(=O)N(C)C2CCCCC2)c1,,3.04
CC(C)=C(NC(=O)c1ccccc1)C(=O)N/N=C(\C)c1ccccc1O,,-18.1
O=C(OCc1ccc(Br)cc1)c1cccc(-c2nnc(-c3ccccc3)o2)c1,2.24 µM (active),
COc1ccc(C(=O)Nc2sc(C)c(C)c2CN2CCOCC2)cc1,12.6 µM (active),
CCN(CC)S(=O)(=O)c1cccc(C(=O)Nc2ccccc2)c1,,-30.2
CC1=Nc2cc(C(=O)N3CCC(C)CC3)ccc2Sc2ccc(Cl)cc21,,-32.5
Cc1ccc2nc(/C(C#N)=C\c3ccc(OC(=O)c4cccs4)cc3)[nH]c2c1,,1.65
OC(COc1ccc2ccccc2c1)CN1CCOCC1 (stereo not drawn),14.1 µM (active),
Cc1nn(-c2nc(-c3ccccc3)cc(C(F)(F)F)n2)c(C)c1Cl,,-3.6
Cc1cccc(OCC(=O)N(Cc2ccc(C(C)C)cc2)Cc2ccco2)c1C,,2.91
CC(=O)N1CCc2cc(S(=O)(=O)NC(Cc3ccccc3)C(=O)NCc3ccc(C)cc3)ccc21 (stereo not drawn),,-2.94
Cc1ccc(-c2cc(-c3coc4ccccc4c3=O)c3c(n2)-c2cc(Cl)ccc2OC3)cc1,,-0.83
O=C(CCS(=O)(=O)c1cc(Br)cc2c1N(C(=O)C1CC1)CC2)Nc1ccc(C(F)(F)F)cc1,,1.62
COc1ccc(Cl)cc1NC(=O)CSc1nc(-c2cccs2)cc(C(F)(F)F)n1,,-0.0208
CCCCN(CC)C(=O)c1c[nH]c2ccc(S(=O)(=O)Nc3cccc(OC)c3)cc2c1=O,,1.17
CN(C)S(=O)(=O)c1ccc2oc(SCC(=O)Nc3ccccc3F)nc2c1,11.2 µM (active),
Cc1ccc(-c2cc(N)n(Cc3cccc(Cl)c3)n2)cc1,,-34
COc1ccc(OCC(=O)NNC(=O)c2cccc(C)c2)cc1,,-31.7
c1ccc2sc(NN=C3CCCC3)nc2c1,3.16 µM (active),
COc1ccc(NC(=O)c2ccccc2[N+](=O)[O-])cc1OC,,16.3
Cc1ccc(-n2cc3ccc([N+](=O)[O-])cc3n2)cc1,1.26 µM (active),
Cc1ccc(OCC(=O)Nc2ccc(S(=O)(=O)Nc3ccccn3)cc2)cc1,,0.0786

SMILES,Potency,"activity change, positive = activation [%]"
Cc1ccc(NC(=O)c2cccs2)cc1S(=O)(=O)N(C)C,,2.79
COc1ccc(Oc2coc3cc(OC(=O)c4cncc(Br)c4)ccc3c2=O)cc1,,-2.3
COc1ccc(Nc2ncc(F)c(N3CCOCC3)n2)cc1,10 µM (active),
COc1cc(/C=C/C2=CC(C)(C)NC(=S)N2)cc(OC)c1OC,11.2 µM (active),
COc1ccc(S(=O)(=O)c2c(Nc3cccc(Cl)c3)sc(C(=O)c3ccccc3)c2N)cc1,,-25.5
CC(C)c1nc(-c2ccccn2)no1,,-5.04
COc1ccccc1-c1cc2nc(C)c(CCC(=O)O)c(C)n2n1,,-22
Cc1cc(C)c2oc(C(=O)Nc3ccc(S(=O)(=O)N4CCCCCC4)cc3)cc(=O)c2c1,,6.66
COc1ccccc1NC(=O)C1=C(C)NC(=O)NC1c1ccc(C)s1 (stereo not drawn),,1.35
Cc1ccccc1NC(=O)c1cc2c([nH]c1=O)CC(C)(C)CC2=O,,14.6
O=C(OCc1ccc([N+](=O)[O-])cc1)c1ccccn1,,1.36
CC(C)Cc1cc(C(=O)NCCc2ccccc2)no1,12.6 µM (active),
CCOc1ccc(N(Cc2ccccc2)C(=O)c2nc(S(C)(=O)=O)ncc2Cl)cc1,,-86.3
CC(OC(=O)c1ccc2ccccc2n1)C(=O)c1ccccc1 (stereo not drawn),,-3.13
COc1ccccc1-c1cc2nc(C)c(CCC(=O)NC3CCCCC3)c(C)n2n1,,-6.73
COC(=O)c1sc(NC(=O)c2csc3c2CCCC3)nc1C,2.51 µM (active),
O=C(Nc1ccn(Cc2ccc(F)cc2)n1)c1ccncc1,,-62.6
c1ccc(CCc2nc(-c3ccncc3)no2)cc1,,24
O=C(OCc1nnc(-c2ccccc2)o1)c1ccc2c(c1)C(=O)N(CCc1ccccc1)C2=O,,27.8
Cc1cc2c(cc1C)C(c1cccc(OC(C)C)c1)CC(=O)N2 (stereo not drawn),,5.65
COc1ccc(-c2csc(NC(=O)c3ccc(N4C(=O)CCC4=O)cc3)n2)cc1OC,,-3.03
Cn1c(COc2ccccc2C(C)(C)C)nc2ccccc21,,0.0855
C1=C(CCNc2ncnc3c2cnn3-c2ccccc2)CCCC1,12.6 µM (active),
NC(=O)CSc1nc2c(oc3ccccc32)c(=O)n1Cc1ccccc1,,-5.05
CC(=O)NCCc1nc2cc(NC(=O)c3ccccc3)ccc2n1C,22.4 µM (active),
Cc1ccccc1CSCC(=O)NC(=O)NC(C)(C)C,,10.4
